# Source: PubChem BioAssay
# In the library only some 9% were active in any assay of this set; here they are far more common.
# IMPase Li cell – cell-permeable IMPase inhibitors with lithium potentiation | CHO-M1 cells, IP1 TR-FRET (IP-One), carbachol + lithium | Potency, µM (titrated, usually from 59.4 µM), without a hit: at the top dose activity, negative = IMPase inhibition, hits mostly inhibitors | 210,000 tested, 0.35% active;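 also: IP1 builds up when IMPase is blocked and the TR-FRET signal falls; plate controls were basal vehicle for no effect and high inhibitor control for full effect; nearly all actives have a fitted effect of over 50% in size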
#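 Steps: plate 2000 CHO-M1 cells per well and culture 16–30 h; add compound and lithium; incubate 30 min, 37C; add d2-IP1 tracer and Eu cryptate anti-IP1 antibody in lysis buffer; read after 10 min at room temperature.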
# LMNA splice mod – LMNA splicing modulation; 200,000 tested, 0.01% active; HeLa LMNA splicing GFP/RFP minigene ratio, 48 h; Potency, µM (series often up to 46.1 µM), for inactives: top-dose ratio change, negative = inhibition, usual class: inhibitors; active = well fitted inhibition curve with a large enough effect in the signal ratio, with a control signal flat, not every such curve was filed as active; inconclusive = small, poorly fitted or top-dose-only effect, or effect the other way, or a change in a side signal; the % refers to the signal ratio
#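 S3 HeLa cells stably expressing lamin A-EGFP splicing minigene plus DsRed2, 600 cells/well, 48 h compound exposure at 37C. Laser-scanning cytometry; analysed as GFP (500-530 nm)/RFP (575-640 nm) total intensity ratio; 0.5% DMSO vehicle.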
# HPGD block – inhibitors of human 15-hydroxyprostaglandin dehydrogenase (HPGD). P15428. Potency, µM, for inactives: at the highest dose activity change, negative = inhibition, usual class: inhibitors. purified HPGD, NADH fluorescence kinetic, PGE2 substrate. 150,000 tested, 4.3% active; active = well fitted inhibition curve with a large enough effect, not every such curve was filed as active; inconclusive = small, poorly fitted or top-dose-only effect, or another doubt; inactive = no such curve, though single readings can be large or run the other way
# Target sequence (P15428 whole entry, looked up): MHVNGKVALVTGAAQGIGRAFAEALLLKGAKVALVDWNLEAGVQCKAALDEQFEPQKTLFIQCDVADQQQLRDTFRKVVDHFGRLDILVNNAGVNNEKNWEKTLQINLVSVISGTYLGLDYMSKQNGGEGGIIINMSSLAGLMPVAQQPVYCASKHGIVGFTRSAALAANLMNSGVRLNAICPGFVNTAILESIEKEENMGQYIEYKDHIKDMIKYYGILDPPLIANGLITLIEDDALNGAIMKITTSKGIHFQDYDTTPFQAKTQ
#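 20 nM HPGD preincubated 15 min at room temperature with compound in 50 mM Tris-HCl pH 8, 0.01% Tween 20. Started with 1 mM NAD+ and 30 uM prostaglandin E2; NADH fluorescence (360/450 nm) read 5 times over 30-s intervals, last minus first.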
# Luc counter – blocks Kinase-Glo luciferase, a counter-screen artifact | Q27757 | AID 1379 | Potency, µM (top dose mostly 38.3 µM), for inactives: at the top dose activity change, negative = inhibition, hits mostly inhibitors | Kinase-Glo luciferase, ATP luminescence, 8 min | 200,000 tested, 0.28% active; also: nearly all actives have a fitted effect of over 60% in size
#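 Recombinant Kinase-Glo luciferase, 10 uM ATP (linear range), luciferin; imidazole pH 7.2 / KCl / MgCl2 / Tween / BSA buffer; 8 min RT; luminescence.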
# ALDH1A1 inh – blocks purified human ALDH1A1 activity | Potency, µM (titrated, usually from 75.3 µM), for inactives: at the top dose activity, negative = inhibition, actives largely listed as inhibitors | P00352 | AID 1030 | 220,000 tested, 7.3% active | Purified ALDH1A1, NADH fluorescence, propionaldehyde substrate; active = well fitted inhibition curve with a large enough effect, not every such curve was filed as active; inconclusive = small, poorly fitted or top-dose-only effect, or another doubt; inactive = no such curve, though single readings can be large or run the other way;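 also: plate controls were no enzyme wells and a reference inhibitor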
# Target sequence (P00352 whole entry, looked up): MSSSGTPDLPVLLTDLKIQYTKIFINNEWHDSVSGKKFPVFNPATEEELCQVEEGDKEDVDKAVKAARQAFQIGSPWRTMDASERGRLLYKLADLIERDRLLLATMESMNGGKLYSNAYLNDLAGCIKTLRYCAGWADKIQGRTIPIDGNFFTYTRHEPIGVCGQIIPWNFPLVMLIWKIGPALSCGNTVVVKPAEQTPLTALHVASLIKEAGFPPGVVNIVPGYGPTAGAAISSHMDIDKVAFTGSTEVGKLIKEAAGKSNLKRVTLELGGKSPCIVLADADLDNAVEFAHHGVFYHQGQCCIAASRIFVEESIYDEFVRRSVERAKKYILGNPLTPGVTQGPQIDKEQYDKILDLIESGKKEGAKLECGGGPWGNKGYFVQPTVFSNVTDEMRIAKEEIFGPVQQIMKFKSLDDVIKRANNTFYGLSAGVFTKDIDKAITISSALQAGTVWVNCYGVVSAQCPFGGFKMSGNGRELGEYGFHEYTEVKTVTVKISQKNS
# * hit, by the source's call; ? = inconclusive; . = not tested or not shown; [ ] = dose if it differs, or a comment. Unless noted, calls follow the shape of the dose curve; as a rule, active = well fitted curve in the direction sought with a large enough effect; inconclusive = small, poorly fitted or top-dose-only effect, or another doubt; inactive = no such curve, though single readings can be large; an effect the other way counts as inactive or inconclusive. Unless noted, % is scaled to controls: 0 for no effect and ±100 for the full control effect; potency is read from the fitted curve at half-maximal effect.
SMILES,IMPase Li cell,LMNA splice mod,HPGD block,Luc counter,ALDH1A1 inh
CC(O)/C=C/c1cccc[n+]1C (stereo not given),-11.3%[38.3 µM],18.0%,-10.9%,-4.3%,25.1µM*
Cc1nn(-c2ccc(Cl)cc2)c(=O)c2ccccc12,0.8%,.,.,-0.3%,5.0%
Cn1nnnc1SCC(=O)C(C)(C)C,-10.4%,.,.,-7.5%,4.8%
CC1=C(C#N)C(c2ccccc2)C2=C(N1)c1ccccc1C2=O (stereo not given),7.0%,-2.0%,22.4µM*,2.4%,12.6µM*
Cc1cc(NC(=S)Nc2ccc(C)c(Cl)c2)n[nH]1,9.6%,.,.,2.5%,1.41µM*
O=C(NCCN1CCOCC1)c1ccc(-n2c(=O)c(=O)[nH]c3ccccc32)cc1,.,.,-14.6%,-1.0%,3.5%
O=C(NCc1ccccn1)C(C(=O)c1cccc([N+](=O)[O-])c1)n1cc(Cl)ccc1=O (stereo not given),-4.7%,-0.7%[46 µM],.,-0.9%,?
COCCNC(=O)c1ccc2c(c1)nc(C)n2-c1cccc(F)c1,3.2%[38.3 µM],-4.6%,7.08µM*,-0.3%,4.3%
O=[N+]([O-])c1ccccc1/C=C/C=N/n1c(-c2ccc(Cl)cc2)n[nH]c1=S,-0.5%[38.3 µM],8.1%,3.16µM*,-3.0%,?
Cc1ccc(N(C)C(=O)Cn2ncc3c([nH]c4ccccc43)c2=O)cc1C,.,-10.1%[46 µM],.,.,.
COc1ccc([N+](=O)[O-])cc1N(CC(=O)Nc1ccccc1C(=O)N1CCCC1)S(C)(=O)=O,0.5%,.,.,.,5.5%
O=C(c1cccc(F)c1)N1CCC[C@@]2(CCN(C(c3ccccc3)c3ccccc3)C2)C1,21.5%,.,-27.6%,-5.3%,8.91µM*
Cc1cc(C)cc(N(C(=O)CCC(=O)Nc2ccccn2)C(C(=O)NC(C)C)c2ccc(O)cc2)c1 (stereo not given),5.3%,?,.,1.4%,7.6%
Cc1cccc(OCCN2C(=O)c3ccccc3C2=O)c1,14.4%,.,.,-1.9%,8.7%
COc1ccc(C2C(C#N)=C(N)OC3=C2C(=O)CCC3)cc1OC (stereo not given),6.3%,3.2%[46 µM],.,2.0%,-0.2%
O=C(NCCO)C(O)C(O)C(=O)NCCO (stereo not given),33.0%,-5.8%[46 µM],.,0.6%,17.8µM*
N#Cc1cc2c(nc1SCc1cccnc1)CCCC2,?,?,12.6µM*,-7.5%,?
CC(C)OCCCNC(=S)Nc1ccc2nc3n(c(=O)c2c1)CCCCC3,5.6%,0.7%[9.22 µM],.,0.6%,-4.5%
COC(=O)c1c(NC(C)=O)sc2c1CCCC2,-8.3%[38.3 µM],2.1%,-23.4%,-0.1%,25.1µM*
COc1ccc(C2CC(=O)N3CN(c4ccc(C)c(Cl)c4)CSC3=C2C#N)cc1OC (stereo not given),?,-16.5%,?,-1.0%,7.94µM*
COc1ccc(NC(=O)CNc2cc(S(=O)(=O)N3CCOCC3)ccc2NCC2CCCO2)cc1 (stereo not given),5.5%,4.6%[46 µM],.,-0.2%,7.08µM*
Cc1cc(O)cc(O)c1C(=O)OC1(C)C(=O)C=C2C=C(/C=C/CO)OC=C2C1=O (stereo not given),3.3%,.,-9.7%,-1.3%,22.4µM*
CCOc1ccc(OCc2nnc(SCC(=O)NC3CCS(=O)(=O)C3)n2-c2ccc(Cl)cc2)cc1 (stereo not given),5.4%,?,0.7%,4.3%,?
COC(c1ccccc1)c1nnc(CCC(=O)N(C)Cc2cccc(-n3cccn3)c2)o1 (stereo not given),11.6%,?,.,-3.0%,-6.1%
Cc1nn(-c2ccccc2)c2c1N(CC(=O)N1CCN(c3cccc(Cl)c3)CC1)C(=O)CS2,.,-8.1%[46 µM],.,.,.
SMILES,IMPase Li cell,LMNA splice mod,HPGD block,Luc counter,ALDH1A1 inh
Cc1ccc(NC(=O)c2cc(NC(=O)c3ccccc3C(=O)O)ccc2N2CCCCC2)cc1,2.4%,.,.,-3.9%,-9.5%
Cn1cnnc1SCC(=O)c1cc2ccccc2oc1=O,7.1%[38.3 µM],?,?,-2.2%,10µM*
Cc1cc(N)ccc1-n1c(C)ccc1C,-4.4%[38.3 µM],?,-7.3%,-4.3%,10µM*
Cc1cccc2cc(CN(Cc3ccccc3)C(=O)c3cccc(F)c3)c(Cl)nc12,14.1%[38.3 µM],14.9%,-21.9%,-4.6%,8.91µM*
Cc1cccc(/C=c2\s/c(=C\C(=O)C(C)(C)C)[nH]c2=O)c1,.,?,.,.,1.0%
O=C(O)CCCc1nc2ccccc2s1,34.8%[38.3 µM],8.4%,-7.7%,1.5%,-0.1%
C=CCSC1=C(C#N)C2(CCCCC2)C(C#N)C(=O)N1 (stereo not given),5.4%[38.3 µM],11.6%,-22.1%,2.4%,2.51µM*
N#CC1=C(Nc2ccccc2)SC=C(c2ccccc2)N=C1N1CCOCC1,13.1%[38.3 µM],7.4%,-18.0%,-4.6%,25.1µM*
N/C(=N\OC(=O)CC1CCCCC1)c1cccc([N+](=O)[O-])c1,2.2%,5.7%,-10.3%,-0.5%,12.6µM*
CC1Cc2ccccc2N1CC(=O)NC(=O)NC1CCCCC1 (stereo not given),9.9%,?,.,1.2%,-1.5%
O=C(Nc1ccccn1)C(NS(=O)(=O)c1cccc2nsnc12)c1ccccc1 (stereo not given),4.2%[38.3 µM],18.0%,31.6µM*,-0.5%,?
C/C(=N\S(=O)(=O)c1ccc(C)cc1)NC(=S)Nc1ccc(C)cc1,-0.4%,-4.9%[46 µM],.,1.7%,?
Cc1c(NC(=O)c2ccc(-c3ccc([N+](=O)[O-])cc3Cl)o2)c(=O)n(-c2ccccc2)n1C,19.8%,5.2%[46 µM],.,-4.0%,-3.9%
O=C(Nc1cccnc1)C1CCN(S(=O)(=O)c2cccc3nonc23)CC1,-8.0%[38.3 µM],0.1%,-7.2%,-4.5%,-6.5%
Cn1c(C(=O)Nc2ccc3c(c2)OCO3)cc2c(=O)n(C)c3ccccc3c21,6.2%[38.3 µM],-4.0%,?,3.7%,?
CCOC(=O)c1c(NC=O)sc2c1CCC2,23.4%[38.3 µM],7.3%,-6.0%,-4.1%,-10.3%
CCCOc1ccc2oc(=O)c3c(c2c1)CCCN3C(=O)CN1CCN(C(=O)c2ccco2)CC1,12.1%,-0.6%,-9.9%,1.5%,?
Clc1ccccc1/C=C/C=N/Nc1nc(N2CCOCC2)nc(N2CCOCC2)n1,15.5%,-20.0%[46 µM],.,0.3%,-9.5%
CCCSC1=C(C#N)C(c2cc(OC)ccc2OC)CC(=O)N1 (stereo not given),4.3%,-5.0%,22.4µM*,2.5%,-3.0%
O=C(c1ccco1)N1CCC2(CCN(Cc3ccncc3)CC2)CC1,11.0%,.,-8.5%,-3.6%,?
COc1cc(/C=C(\NC(C)=O)C(=O)Nc2ccccc2C)ccc1OC(C)=O,-0.2%,-4.3%,0.2%,-1.1%,28.2µM*
COc1ccccc1NC(=O)c1ccc(-c2ccccc2[N+](=O)[O-])o1,15.9%,.,.,-0.9%,7.94µM*
CCN(CC)c1ccc(CNC23CN4CN(CN(C4)C2)C3)cc1,34.2%[38.3 µM],?,-12.3%,1.2%,5.01µM*
C=C(C)C1Cc2nc(N)nc(C)c2C1 (stereo not given),-8.0%[38.3 µM],4.8%,?,-6.8%,?
COc1ccc(NC(=O)N2CCC3(CC2)CCN(S(=O)(=O)c2ccccc2)CC3)cc1,18.1%,.,-1.6%,-1.2%,2.3%
